Source: PubChem
Cycloheximide cs: Cycloheximide Counterscreen for Small Molecule Inhibitors of Shiga Toxin. cell reporter, cycloheximide protein synthesis inhibition counterscreen. max response, %. 300,000 compounds, 12% hits; in the data active = max response mostly above about 13%, no sharp cut-off; inactive = mostly below about 14%; also: read at 38.3 µM for the half of the compounds with a filed dose; 0% is about no effect
LmPK inhibitor: qHTS Assay for Inhibitors of Leishmania Mexicana Pyruvate Kinase (LmPK); Q27686; purified LmPK, Kinase-Glo ATP luminescence, 1 h; Potency, µM (titrated, usually from 57.5 µM), for inactives: at the highest dose activity change, negative = inhibition, actives largely listed as inhibitors; 290,000 compounds, 0.37% hits; AID 1721, 2009; also: potency is read from the fitted curve at half-maximal effect; % is scaled to controls: 0 for no effect and ±100 for the full control effect
Target sequence (Q27686 whole entry, looked up): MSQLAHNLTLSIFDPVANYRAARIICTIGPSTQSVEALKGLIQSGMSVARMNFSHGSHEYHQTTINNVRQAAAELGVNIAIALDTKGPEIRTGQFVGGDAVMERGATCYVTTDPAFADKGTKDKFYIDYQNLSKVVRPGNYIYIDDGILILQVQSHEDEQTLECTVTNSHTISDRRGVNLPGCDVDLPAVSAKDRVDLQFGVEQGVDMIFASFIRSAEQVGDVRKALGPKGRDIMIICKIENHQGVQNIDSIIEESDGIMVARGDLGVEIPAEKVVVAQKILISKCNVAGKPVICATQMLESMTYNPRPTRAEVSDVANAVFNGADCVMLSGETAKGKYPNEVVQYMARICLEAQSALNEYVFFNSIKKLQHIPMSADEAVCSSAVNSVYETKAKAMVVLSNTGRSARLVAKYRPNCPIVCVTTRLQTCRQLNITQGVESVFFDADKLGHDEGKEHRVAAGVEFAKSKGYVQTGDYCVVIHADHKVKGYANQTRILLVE
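Purified LmPK (0.1 nM) with 0.5 mM PEP and 0.1 mM ADP in imidazole buffer pH 7.2 with MgCl2/KCl, 1 h at room temperature. ATP formed was read by luciferase luminescence and normalized to no-enzyme and uninhibited controls.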
NS1 inh: qHTS Assay for Inhibitors of Influenza NS1 Protein Function. Potency, µM (doses to about 46.1 µM), without a hit: top-dose activity, positive = more growth. 270,000 compounds, 0.4% hits. AID 2326, 2010; calls by dose curve; also: potency is read from the fitted curve at half-maximal effect; actives are rising curves; nearly all actives have a fitted effect of over 50% in size
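A cell-based growth assay was used: compounds that relieve NS1-induced slow growth of budding yeast raise OD600. Assay medium was yeast nitrogen base with ammonium sulphate and -URA supplement, pH 6.0, with 2% galactose.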
Tb PYK inh: qHTS of Trypanosoma Brucei Inhibitors | pyruvate kinase (Trypanosoma brucei), Q57TT1 | 410,000 compounds, 0.12% hits | Potency, µM (series often up to 76.8 µM), for inactives: at the top dose activity, negative = inhibition, most hits filed as inhibitors | TbPYK enzyme, Kinase-Glo Plus ATP luminescence, 45 min; also: potency is read from the fitted curve at half-maximal effect; % is scaled to controls: 0 for no effect and ±100 for the full control effect; nearly all actives have a fitted effect of over 50% in size
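Luminescent Kinase-Glo Plus end-point after 45 min room-temperature reaction of T. brucei pyruvate kinase started with 130 uM ADP (final). Buffer TEA 50 mM pH 7.2 with KCl, MgCl2, BSA, Tween-20; titration-based qHTS with fitted concentration-effect curves.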
SARS PLpro yeast: qHTS of Yeast-based Assay for SARS-CoV PLP | S. cerevisiae expressing SARS-CoV PLpro, growth rescue | Potency, µM (series often up to 32.9 µM), inactives show top-dose activity, positive = growth rescue, most hits filed as activators | 330,000 compounds, 0.19% hits; calls by dose curve; also: potency is read from the fitted curve at half-maximal effect; 0% is about no effect; nearly all actives have a fitted effect of over 55% in size
Shiga toxin inh: A qHTS for Small Molecule Inhibitors of Shiga Toxin; Vero cells, Shiga toxin protein synthesis inhibition reporter; inhibition, % at 38.7 µM; 290,000 compounds, 9.2% hits; AID 2315, 2010; in the data active = inhibition mostly above about 28%, no sharp cut-off; inactive = mostly below about 43%; also: 0% is about no effect
Active calls of the source: *; u = inconclusive; x = not tested or not shown; + = active, no number. The full list was thinned out, with hits kept by preference. Unless noted, calls follow the shape of the dose curve; as a rule, active = well fitted curve in the direction sought with a large enough effect; inconclusive = small, poorly fitted or top-dose-only effect, or another doubt; inactive = no such curve, though single readings can be large; an effect the other way counts as inactive or inconclusive.

SMILES | Cycloheximide cs | LmPK inhibitor | NS1 inh | Tb PYK inh | SARS PLpro yeast | Shiga toxin inh
CC(CN1CCOCC1)OC(=O)/C=C/c1ccccc1 (configuration not stated) | 44* | 0% | 1% | 3% | 0% | 84*
O=C(CSc1ncnc2nc[nH]c12)c1ccc(Cl)cc1 | 11* | 1% | 13% | -30% | 5% | 25*
Cc1nc(Nc2ccc(Cl)c(Cl)c2)sc1C(=O)Nc1ccccc1 | 25* | 3% | 3% | u | -84% | -28
Cc1ccc2oc(-c3cc(NC(=O)/C=C/c4ccco4)ccc3Cl)nc2c1 | x | x | x | -10% | x | x
CCOC(=O)N1CCC(NC(=O)c2oc3c(F)cccc3c2C)CC1 | 65* | 7% | 5% | -5% | 3% | 62*
NC(=O)C1CCN(C2=C(NS(=O)(=O)c3ccc(Br)cc3)C(=O)c3ccccc3C2=O)CC1 | -2 | -13% | -9% | -8% | 0% | -2
O=P(OCC1CCCO1)(OCC1CCCO1)OCC1CCCO1 (configuration not stated) | x | x | x | -3% | x | x
O=C(CCN1C(=O)/C(=C/c2ccccc2F)SC1=S)NCCc1ccc(O)cc1 | -3 | -1% | 2% | -9% | -5% | -5
O=C(NCC1CCCO1)c1csc2c1CCCC2 (configuration not stated) | 40* | -6% | -3% | -2% | -1% | 31
Cc1ccc(C(=O)N/N=C2\CCCc3ccccc32)c(C)c1 | 49* | 1% | x | -3% | 0% | 71*
O=c1c2ccc([N+](=O)[O-])cc2ncn1CCOc1ccccc1 | 20* | 0% | 3% | -16% | -1% | 54*
Cc1ccccc1OCC(=O)OCC(=O)Nc1ncc(Cl)c(C)c1Cl | x | x | x | -5% | -4% | x
COc1ccc(CN2CCn3ncc(C(=O)Nc4cccc(C)c4)c3C2=O)cc1 | 16* | 5% | 4% | -2% | 6% | 68
Cc1ccc(NC(=S)Nc2nc(CC(=O)Nc3ccccc3)cs2)cc1 | 14* | 1% | 14% | -4% | 5% | 15
CC1CCCC(C)N1/N=C/c1ccc(N(C)C)cc1 (configuration not stated) | 12 | 0% | x | 8% | 0% | 24
Cc1ccn2cc(CSc3ccccc3N)nc2c1 | 46* | 5% | 1% | -8% | -1% | 105*
COc1ccccc1Cn1nc(C(=O)O)c2ccccc2c1=O | 20* | -7% | -14% | -3% | 11% | 43*
O=C(Nc1ccc(-c2csc(-c3ccccc3)n2)cc1)c1ccccc1Cl | 3 | 2% | -12% | -14% | 2% | 24
Cc1cc(OC(C)C(=O)NCCCn2ccnc2)c2c(C)c(C)c(=O)oc2c1 (configuration not stated) | 8 | -1% | -7% | 4% | -4% | -4
COc1ccc(CCNC(=O)COc2ccc3c(C)cc(=O)oc3c2)cc1 | x | x | x | 14% | 1% | x
CCN(C[C@H]1N[C@@](C)(C(=O)OC)[C@H]2C(=O)N(C)C(=O)[C@@H]12)C(=O)Nc1ccc(OC)cc1 | x | x | x | -9% | -3% | x
CCOC(=O)C1(Cc2ccccc2C)CCCN(S(=O)(=O)CC)C1 (configuration not stated) | -2 | -1% | -15% | -3% | -9% | -8
O=C(NCCc1ccccc1)c1cc(-c2ccc(Cl)cc2)on1 | x | x | x | 1% | x | x
O=C(OCC(COC(=O)c1cccnc1)(COC(=O)c1cccnc1)COC(=O)c1cccnc1)c1cccnc1 | x | x | x | 2% | x | x
Cc1ccc(SCCC(=O)NC(C)C)cc1 | 19 | -6% | -9% | 2% | 5% | 25
SMILES | Cycloheximide cs | LmPK inhibitor | NS1 inh | Tb PYK inh | SARS PLpro yeast | Shiga toxin inh
CC(C)Sc1nc(SCC(=O)NCc2ccco2)c2c3c(sc2n1)COC(C)(C)C3 | 93* | 4% | 2% | 2% | 4% | 183*
COc1ccccc1NC(=O)Cn1c(=O)n(-c2ccc(C)cc2)c(=O)c2ccc(C(=O)NCc3ccco3)cc21 | x | x | x | -1% | x | x
Fc1ccc(/C=C/c2nnc(-c3cccs3)o2)cc1 | 31* | 1% | -7% | 0% | 14% | 75*
O=C(Nc1ccc(Cc2ccncc2)cc1)c1cccc([N+](=O)[O-])c1 | 23* | 1% | -5% | 3% | -8% | -23
Cc1ccc([N+](=O)[O-])cc1-c1ccc(/C=C(\C#N)c2[nH]nc(N)c2C#N)o1 | 20* | 0% | u | -6% | 4% | 28
Cc1ccc(C)c(NS(=O)(=O)c2ccc3oc(=O)c4ncn(C)c4c3c2)c1 | x | x | x | 1% | x | x
CCCn1nc(C(=O)Nc2cc(OCC)c(N3CCOCC3)cc2OCC)c2ccccc2c1=O | x | x | x | 3% | x | x
O=C(OCc1ccc(F)cc1)c1ccc2ccccc2n1 | 25* | 1% | x | 6% | -1% | 46*
CCOc1ccc(Br)cc1CNc1ccc2c(c1)OCCO2 | 23* | 2% | -2% | -22% | -1% | 43
Cc1cccc(C(=O)N2CCc3cc(CNS(=O)(=O)c4ccc(Cl)s4)ccc32)c1 | x | x | x | 5% | x | x
CCCCOc1ccc(-c2cnc3ccccc3n2)cc1 | 45* | u | -3% | -10% | 9% | 60*
Cc1cc(Nc2cccc(Cl)c2)c2ccccc2n1 | 1 | -5% | -23% | -6% | 1% | -6
Cn1cccc1/C=N/NC(=O)c1cccc(OC(F)(F)C(F)F)c1 | 30* | -3% | 7% | -1% | -4% | 63*
O=C(Nc1ccccc1C(=O)N/N=C/c1ccco1)c1ccccc1 | 17 | u | -6% | -9% | -24% | +
NC(=S)N/N=C/c1cccnc1 | x | x | x | -5% | x | x
Cc1ccc(-c2cc(C(=O)Nc3c(C#N)cnn3C)no2)cc1 | 14* | -7% | -6% | 1% | -5% | 56*
Cc1ccc(CNc2ccc(-c3nc(-c4ccccn4)no3)cc2[N+](=O)[O-])cc1 | x | x | x | -4% | x | x
O=C(CC(CC(=O)c1ccccc1)c1ccccc1)c1ccccc1 | 10 | -1% | -7% | 0% | -1% | 7
COc1ccc(C(=O)CC(=O)C(=O)Nc2ccc(Cl)cc2)cc1 | 14* | -2% | 2% | 0% | 1% | 37
CN(C)C(=O)c1ccc(-c2cc(C(F)(F)F)nn2C)s1 | 39* | -1% | 0% | -1% | -2% | 53*
CN(CC(=O)Nc1ccc(Cl)c(C(F)(F)F)c1)C(=O)C1CCC1 | x | x | x | 1% | -3% | x
O=[N+]([O-])c1ccc(/C=N/Nc2ncccc2[N+](=O)[O-])s1 | x | x | x | -20% | x | x
CCC1(C)NC(=O)N(/N=C/c2ccc(C)s2)C1=O (configuration not stated) | 46* | 2% | 0% | 12% | 2% | 47*
CC(C)(C)NC(=O)c1nc2ccccc2s1 | 21* | 6% | -7% | -7% | 13% | 47*
Cn1c(=O)c2c(nc(Cc3ccccc3)n2CC(=O)O)n(C)c1=O | x | x | -3% | x | x | x
